Results reported in the supplement of paper PMC7156485.
± gives the standard deviation of the averaged measurements.

Assays:
Details in all cases: concentration: 10 µM; 24 h
[1] = system: HCC1569; assay: cell number relative to DMSO (% of DMSO); higher = more cells (less growth inhibition / toxicity)
Procedure, shortened: (§1)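 After 24 h at 37 °C with compounds at 10 µM, in triplicate, HCC1569 and TDF cells were fixed with 3.7% formaldehyde. Immunostaining used a rabbit anti-H1.0 antibody and an AlexaFluor 647 secondary, with DAPI, and six fields per well were imaged at ×10. H1.0 nuclear intensity or cell number is presented as percent of the plate control, from the median of replicates, with HCC1569 values smoothed for positional effects.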

[2] = system: TDF; assay: as above
Procedure, shortened: as §1

[3] = system: TDF; assay: H1.0 immunofluorescence intensity relative to DMSO (% of DMSO); higher = stronger H1.0 induction, active = 120 or more
Procedure, shortened: as §1

[4] = system: HCC1569; assay: H1.0 immunofluorescence intensity relative to DMSO (% of DMSO); higher = stronger H1.0 induction, active = 140 or more
Procedure, shortened: as §1
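For H1.0 immunofluorescence intensity relative to DMSO in this document: TDF is a line of transformed human dermal fibroblasts of mesenchymal origin.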
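For cell number relative to DMSO in this document: TDF denotes transformed human dermal fibroblasts of mesenchymal origin.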

Row | Compound | cell number [1] | cell number [2] | H1.0 immunofluorescence intensity [3] | H1.0 immunofluorescence intensity [4]
1 | O=C([O-])c1cc(=O)c2c(OCC(O)COc3cccc4oc(C(=O)[O-])cc(=O)c34)cccc2o1.[Na+].[Na+] [Disodium Cromoglycate] | 98.4 | 98.3 | 90.6 (inactive) | 103 (inactive)
2 | Cc1cc(Nc2cc(N3CCN(C)CC3)nc(Sc3ccc(NC(=O)C4CC4)cc3)n2)n[nH]1 [Tozasertib] | 70.4 | 46.5 | 99.2 (inactive) | 156 (active)
3 | Brc1c(Br)c(Br)c2n[nH]nc2c1Br [TBB - 4,5,6,7-Tetrabromobenzotriazole] | 104 | 96.4 | 99.2 (inactive) | 104 (inactive)
4 | O=C(O)CP(=O)(O)O [Phosphonoacetic acid] | 101 | 109 | 95.9 (inactive) | 96.9 (inactive)
5 | CN(C)CC=C(c1ccc(Br)cc1)c1cccnc1.Cl.Cl [Zimelidine dihydrochloride] | 99 | 86.6 | 107 (inactive) | 116 (inactive)
6 | CCCn1c(=O)c2c(ncn2C)n(CCC)c1=O [1,3-Dipropyl-7-methylxanthine] | 99.5 | 101 | 93.1 (inactive) | 94.8 (inactive)
7 | CN1C2CCC1CC(NC(=O)c1nn(C)c3ccccc13)C2.O=C(O)C=CC(=O)O (configuration not stated) [LY-278,584 maleate] | 104 | 94.8 | 99.1 (inactive) | 93 (inactive)
8 | O=C(O)c1cc([N+](=O)[O-])ccc1NCCCc1ccccc1 [5-Nitro-2-(3-phenylpropylamino)benzoic acid] | 105 | 102 | 91 (inactive) | 88.1 (inactive)
9 | Br.Br.NC(N)=NCCSSCCN=C(N)N [Guanidinoethyl disulfide dihydrobromide] | 100 | 108 | 96.5 (inactive) | 98.8 (inactive)
10 | CCCCCC(O)C=CC=CC=CC(O)CC=CCCCC(=O)O [8(R),15(S)-DIHETE all trans] | 102 | 107 | 91.4 (inactive) | 98.4 (inactive)
11 | COc1cc2ncn(-c3cc(OCc4ccccc4S(C)(=O)=O)c(C#N)s3)c2cc1OC [IKK-3 Inhibitor IX] | 85.9 | 109 | 84.2 (inactive) | 127 (inactive)
12 | O=C1CN2Cc3c(ccc(Cl)c3Cl)NC2=N1 [Anagrelide] | 103 | 110 | 92.9 (inactive) | 98.7 (inactive)
13 | CC12CCC3c4ccc(O)cc4CC(CCCCCCCCCS(=O)CCCC(F)(F)C(F)(F)F)C3C1CCC2O (configuration not stated) [Fulvestrant] | 94.7 | 94.3 | 104 (inactive) | 110 (inactive)
14 | COC(=O)Nc1nc2ccc(C(=O)c3cccs3)cc2[nH]1 [Nocodazole] | 59.5 | 10.9 | 157 (active) | 136 (inactive)
15 | CC1C(=O)OC2C(O)C34C5CC(C(C)(C)C)C36C(OC(=O)C6O)OC4(C(=O)O5)C12O (configuration not stated) [Ginkgolide B] | 104 | 104 | 101 (inactive) | 82.4 (inactive)
16 | Oc1ccccc1O [Pyrocatechol] | 73.6 | 87.2 | 93.7 (inactive) | 117 (inactive)
17 | COc1cc2ncnc(Nc3ccc(O)cc3)c2cc1OC | 100 | 115 | 89 (inactive) | 96.6 (inactive)
18 | Cc1ccc(S(=O)(=O)NC(Cc2ccccc2)C(=O)CCl)cc1 [N-p-Tosyl-L-phenylalanine chloromethyl ketone] | 85.5 | 84.6 | 102 (inactive) | 113 (inactive)
19 | Cl.Cl.NCCC(=O)NCCc1cnc[nH]1 [Carcinine dihydrochloride] | 97.3 | 107 | 94.6 (inactive) | 88.5 (inactive)
20 | CCC(C)C(=O)OC1CCC=C2C=CC(C)C(CCC3CC(O)CC(=O)O3)C21 (configuration not stated) [Mevastatin] | 100.8 ± 0.37 | 87.1 ± 6.8 | 123 (active) | 95 (inactive)
21 | CCCCCC=CCC=CC=CC=CC(SCC(N)C(=O)O)C(O)CCCC(=O)O (configuration not stated) [Leukotriene E4] | 103 | 101 | 92.6 (inactive) | 102 (inactive)
22 | NCC1CCC(C(=O)O)CC1 (configuration not stated) [Tranexamic acid] | 99.5 | 104 | 87.9 (inactive) | 111 (inactive)
23 | CN1CCC(=C2c3ccccc3CC(=O)c3sccc32)CC1 [Ketotifen] | 104 | 102 | 97.6 (inactive) | 124 (inactive)
